Laboratory results as given in PubChem BioAssay (NCI).
The panel holds about 83,000 compounds, 20% with a hit somewhere; the sample as a whole holds those more often.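 Results are percent growth after 48 hours of single-concentration exposure. 100 means growth as in untreated cells, lower positive values show inhibition; negative values down to -100 show cell death.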 Activity calls are given as the source filed them. Rule for the calls: active = growth percent below 10; inactive = the rest.

Legend:
Assay in all cases: NCI-60 one-dose screen, 48 h (100 = growth as untreated, 0 = no growth, -100 = all killed)
HT29 colon = settings: 10 µM unless noted
SNB-75 CNS = settings: 10 µM unless noted
SNB-19 CNS = settings: 10 µM unless noted
U251 CNS = settings: 10 µM unless noted
PC-3 prostate = settings: 10 µM unless noted
UACC-62 melanoma = settings: 10 µM unless noted
SK-MEL-28 melanoma = settings: 10 µM
SK-MEL-2 melanoma = settings: 10 µM unless noted
EKVX NSCLC = settings: 10 µM unless noted
SN12C renal = settings: 10 µM unless noted
UO-31 renal = settings: 10 µM unless noted
TK-10 renal = settings: 10 µM unless noted
ACHN renal = settings: 10 µM unless noted
CAKI-1 renal = settings: 10 µM unless noted
A498 renal = settings: 10 µM unless noted
CCRF-CEM leukemia = settings: 10 µM unless noted
MOLT-4 leukemia = settings: 10 µM unless noted
LOX IMVI melanoma = settings: 10 µM unless noted
SR leukemia = settings: 10 µM unless noted
SK-MEL-5 melanoma = settings: 10 µM unless noted

Measured: growth

O=c1oc2ccc(Cl)cc2c(=O)n1-c1cc(C(F)(F)F)cc(C(F)(F)F)c1
inactive: SNB-19 CNS 13.5% | PC-3 prostate 11.9%
active: HT29 colon 1.92% | SNB-75 CNS -36.2% | U251 CNS -15.2% | UACC-62 melanoma -34.7% | SK-MEL-28 melanoma -18.9% | SK-MEL-2 melanoma -34.2% | EKVX NSCLC 5.27% | SN12C renal 1.28% | UO-31 renal 6.17% | TK-10 renal 0.337% | ACHN renal 3.99% | CAKI-1 renal -24.7% | A498 renal -68.8% | CCRF-CEM leukemia 5.13% | MOLT-4 leukemia -16.9%

O=c1oc2ccc(F)cc2c(=O)n1-c1ccc(Cl)cc1F
active: SNB-75 CNS -13.6% | U251 CNS 2.3% | PC-3 prostate 0.0571% | UACC-62 melanoma -8.7% | SK-MEL-2 melanoma -28.7% | EKVX NSCLC 9.11% | SN12C renal 1.59% | UO-31 renal 1.41% | TK-10 renal 5.92% | ACHN renal 1.55% | CAKI-1 renal -21.5% | A498 renal -51% | MOLT-4 leukemia -5.46%
inactive: HT29 colon 26.7% | SNB-19 CNS 16.1% | LOX IMVI melanoma 16.9% | CCRF-CEM leukemia 12.7%

O=c1oc2ccc(Br)cc2c(=O)n1-c1ccc(Cl)cc1F
inactive: HT29 colon 20.2% | SNB-19 CNS 17.7%
active: SNB-75 CNS -26.9% | U251 CNS 3.56% | PC-3 prostate -7.82% | UACC-62 melanoma -28.5% | LOX IMVI melanoma 8.91% | SK-MEL-28 melanoma -0.768% | EKVX NSCLC 9.06% | SN12C renal 1.42% | UO-31 renal 7.61% | TK-10 renal 7.09% | ACHN renal 2.66% | CAKI-1 renal -18.1% | A498 renal -69.8% | CCRF-CEM leukemia 6.89% | MOLT-4 leukemia -8.39%

CC/C=C\C[C@H](O)C/C=C1/C(=O)C=C[C@@H]1C/C=C\CCCC(=O)OCCS(=O)(=O)c1ccccc1
active: LOX IMVI melanoma -34.1% | CCRF-CEM leukemia 5.02% | MOLT-4 leukemia 8.02% | SR leukemia 8.55%
inactive: HT29 colon 45.1% | SNB-75 CNS 111% | SNB-19 CNS 56.2% | U251 CNS 16.3% | PC-3 prostate 63.4% | UACC-62 melanoma 16.1% | SK-MEL-28 melanoma 73.9% | SK-MEL-2 melanoma 72% | EKVX NSCLC 104% | SN12C renal 37.3% | UO-31 renal 70.4% | TK-10 renal 104% | ACHN renal 86.3% | CAKI-1 renal 65.4% | A498 renal 115%

COc1ccccc1C(=O)/C=C/c1ccccc1
inactive: HT29 colon 56.6% | SNB-75 CNS 88.5% | SNB-19 CNS 82.8% | U251 CNS 43.8% | PC-3 prostate 75.3% | UACC-62 melanoma 85.2% | LOX IMVI melanoma 76.2% | SK-MEL-28 melanoma 105% | SK-MEL-2 melanoma 104% | EKVX NSCLC 97.8% | SN12C renal 83.5% | UO-31 renal 73.4% | ACHN renal 90.5% | CAKI-1 renal 90.4% | A498 renal 98.8% | CCRF-CEM leukemia 46.3% | MOLT-4 leukemia 81.1% | SR leukemia 43.1%

CC(C)CCOc1ccc(-c2n[nH]c(C(F)(F)F)c2-c2cncc(C#N)c2)c(O)c1
inactive: HT29 colon 48.9% | SNB-75 CNS 30.1% | SNB-19 CNS 13.1% | UACC-62 melanoma 17.5% | TK-10 renal 11.4% | MOLT-4 leukemia 23% | SR leukemia 33.7%
active: U251 CNS 2.85% | PC-3 prostate 1.74% | LOX IMVI melanoma 5.15% | SK-MEL-2 melanoma -13.8% | EKVX NSCLC 3.52% | SN12C renal 3.81% | UO-31 renal 3.89% | ACHN renal 8.84% | CAKI-1 renal 9.47% | A498 renal -25.5% | CCRF-CEM leukemia 6.67%

Cc1ccc(Cc2cnc(NC(=O)CN3C(=O)/C(=C\c4ccccc4)SC3=S)s2)cc1
inactive: HT29 colon 114% | SNB-75 CNS 94.4% | SNB-19 CNS 99.7% | U251 CNS 94.8% | SK-MEL-5 melanoma 102% | UACC-62 melanoma 98.4% | LOX IMVI melanoma 98.6% | SK-MEL-28 melanoma 106% | SK-MEL-2 melanoma 106% | EKVX NSCLC 98.1% | SN12C renal 96.6% | UO-31 renal 89.4% | TK-10 renal 106% | ACHN renal 101% | CAKI-1 renal 95.5% | A498 renal 109% | CCRF-CEM leukemia 107% | MOLT-4 leukemia 104% | SR leukemia 114%

O=c1oc2ccc(Br)cc2c(=O)n1-c1ccc(I)cc1F
active: SNB-75 CNS -20.8% | U251 CNS 0.947% | PC-3 prostate -0.134% | UACC-62 melanoma -19.7% | LOX IMVI melanoma 6% | SK-MEL-28 melanoma -2% | SK-MEL-2 melanoma -32.6% | UO-31 renal 7.32% | TK-10 renal 7.64% | ACHN renal 3.46% | CAKI-1 renal -8.71% | A498 renal -70.2% | CCRF-CEM leukemia 7.41% | MOLT-4 leukemia -26.3%
inactive: HT29 colon 40.1% | SNB-19 CNS 18.4% | EKVX NSCLC 12.5%

O=c1c2cc(F)ccc2sc2c(NCCCNCCO)nc3ccc(Cl)cc3c12
inactive: SNB-75 CNS 46.1% | SNB-19 CNS 76.5% | U251 CNS 33% | PC-3 prostate 50.7% | UACC-62 melanoma 91.6% | LOX IMVI melanoma 14.6% | SK-MEL-2 melanoma 105% | EKVX NSCLC 88.8% | SN12C renal 67.4% | UO-31 renal 58.5% | TK-10 renal 77.1% | ACHN renal 60.8% | CAKI-1 renal 27.8% | A498 renal 60.7% | CCRF-CEM leukemia 13.7% | MOLT-4 leukemia 18.7%
active: HT29 colon -48.6%

COc1cc2c(cc1OC)C(=O)C(CC1CCN(C(=O)Nc3ccc(C)cc3)CC1)C2 (configuration not stated)
inactive: HT29 colon 107% | SNB-75 CNS 88.4% | SNB-19 CNS 95.2% | U251 CNS 106% | PC-3 prostate 88.6% | UACC-62 melanoma 79.9% | LOX IMVI melanoma 96.9% | SK-MEL-28 melanoma 99.1% | EKVX NSCLC 90.9% | SN12C renal 92.5% | UO-31 renal 60.4% | TK-10 renal 116% | ACHN renal 93.6% | CAKI-1 renal 83.7% | A498 renal 69.4% | CCRF-CEM leukemia 97.8% | MOLT-4 leukemia 102% | SR leukemia 112%

COC(=O)C1=Nc2ccc(F)cc2/C1=C/c1sc(=S)[nH]c1O
active: HT29 colon 8.16% | U251 CNS 8.56% | SK-MEL-5 melanoma -41%
inactive: SNB-75 CNS 11.6% | SNB-19 CNS 30.4% | UACC-62 melanoma 53.6% | LOX IMVI melanoma 13% | SK-MEL-28 melanoma 59.4% | SK-MEL-2 melanoma 39.5% | EKVX NSCLC 36.8% | SN12C renal 27.3% | UO-31 renal 14.7% | TK-10 renal 56% | ACHN renal 25.1% | CAKI-1 renal 20% | A498 renal 25.7% | CCRF-CEM leukemia 11.9% | MOLT-4 leukemia 13.7% | SR leukemia 22.3%

O=C(CN1C(=O)/C(=C\c2ccc(Cl)cc2)SC1=S)Nc1ncc(Cc2ccc(Cl)cc2)s1
inactive: HT29 colon 110% | SNB-75 CNS 88.6% | SNB-19 CNS 102% | U251 CNS 100% | SK-MEL-5 melanoma 95.7% | UACC-62 melanoma 99.9% | LOX IMVI melanoma 92.9% | SK-MEL-28 melanoma 106% | SK-MEL-2 melanoma 105% | EKVX NSCLC 96.5% | SN12C renal 104% | UO-31 renal 80.8% | TK-10 renal 111% | ACHN renal 103% | CAKI-1 renal 88.1% | A498 renal 115% | CCRF-CEM leukemia 106% | MOLT-4 leukemia 106% | SR leukemia 116%

CC1=CCC(OC(=O)C(C)(C)CCC(O)(C(=O)OC2(C(C)C)CCC3(C)OC3C2)C(C)C)(C(C)C)CC1 (configuration not stated)
inactive: SR leukemia 11.3%
active: HT29 colon -70.2% | SNB-75 CNS -98% | SNB-19 CNS -97.2% | U251 CNS -98.8% | SK-MEL-5 melanoma -97.2% | UACC-62 melanoma -94.2% | LOX IMVI melanoma -90.5% | SK-MEL-28 melanoma -96.9% | SK-MEL-2 melanoma -91.6% | EKVX NSCLC -63% | UO-31 renal -99.2% | TK-10 renal -99.2% | ACHN renal -94.8% | CAKI-1 renal -100% | A498 renal -83.1% | CCRF-CEM leukemia -19.2% | MOLT-4 leukemia -30.3%

O=c1oc2ccc(I)cc2c(=O)n1-c1ccc(I)cc1F
inactive: HT29 colon 28.3% | SNB-19 CNS 21.2% | TK-10 renal 11.3%
active: SNB-75 CNS -22.6% | U251 CNS 1.81% | PC-3 prostate 3.97% | UACC-62 melanoma -28.6% | LOX IMVI melanoma 4.98% | SK-MEL-28 melanoma -4.19% | EKVX NSCLC 9.77% | SN12C renal 4.52% | UO-31 renal 8.63% | ACHN renal 4.07% | CAKI-1 renal -20.2% | A498 renal -73.3% | CCRF-CEM leukemia 6.91% | MOLT-4 leukemia -35.6%

COc1ccc(-c2c(-c3ccc(OC)c(O)c3)cnc3ncnn23)cc1
inactive: HT29 colon 108% | SNB-75 CNS 99.6% | SNB-19 CNS 102% | U251 CNS 102% | PC-3 prostate 105% | UACC-62 melanoma 99% | LOX IMVI melanoma 99.8% | SK-MEL-28 melanoma 114% | SK-MEL-2 melanoma 107% | EKVX NSCLC 98.1% | UO-31 renal 94.1% | TK-10 renal 98% | ACHN renal 105% | CAKI-1 renal 95.1% | A498 renal 91.9% | CCRF-CEM leukemia 102% | MOLT-4 leukemia 100% | SR leukemia 109%

O=C1c2ccccc2C(=O)c2c1ccc1[nH]c(CCl)nc21
active: HT29 colon 5.78% | U251 CNS 9.78% | CAKI-1 renal 7.26% | CCRF-CEM leukemia -12.5% | MOLT-4 leukemia -2.42%
inactive: SNB-75 CNS 33.4% | SNB-19 CNS 47.8% | PC-3 prostate 39.3% | UACC-62 melanoma 39.5% | SK-MEL-28 melanoma 57.6% | SK-MEL-2 melanoma 27.4% | EKVX NSCLC 72.5% | UO-31 renal 22.7% | TK-10 renal 30.9% | ACHN renal 10.7% | A498 renal 16.3%

N[C@@H](CC/[N+]([O-])=N/O)C(=O)O
inactive: HT29 colon 99.8% | SNB-75 CNS 113% | SNB-19 CNS 97.8% | U251 CNS 94.9% | PC-3 prostate 102% | UACC-62 melanoma 98.4% | LOX IMVI melanoma 104% | SK-MEL-28 melanoma 106% | SK-MEL-2 melanoma 107% | EKVX NSCLC 89.3% | SN12C renal 101% | UO-31 renal 94.9% | TK-10 renal 104% | ACHN renal 105% | CAKI-1 renal 97.6% | A498 renal 111% | CCRF-CEM leukemia 105% | MOLT-4 leukemia 104% | SR leukemia 126%

CCCc1c(C)c2sc(=O)[nH]c2[nH]c1=O
inactive: HT29 colon 110% | SNB-75 CNS 99.1% | SNB-19 CNS 101% | U251 CNS 99.5% | SK-MEL-5 melanoma 100% | UACC-62 melanoma 105% | LOX IMVI melanoma 100% | SK-MEL-28 melanoma 110% | SK-MEL-2 melanoma 108% | EKVX NSCLC 98.8% | SN12C renal 107% | UO-31 renal 94.8% | TK-10 renal 110% | ACHN renal 106% | CAKI-1 renal 99% | A498 renal 112% | CCRF-CEM leukemia 124% | MOLT-4 leukemia 106% | SR leukemia 109%
